Screening results from PubChem.
BoNT-A LC inh2 = blocks Botulinum neurotoxin A light chain protease; inhibition, % at 10 µM; multiplex microsphere protease substrate cleavage, flow cytometry; AID 588499; 360,000 compounds, 0.17% hits; further: plate controls were buffer without enzyme for full effect and enzyme alone for no effect
Bead autofluor = counter-screen for toxin protease inhibitors: compound fluorescence; compound autofluorescence counterscreen, microsphere flow cytometry; active compounds read high; fluorescence intensity (test concentration not listed); 360,000 compounds, 3.1% hits; in the data active means fluorescence intensity above about 16000; inconclusive means no clear call, values can overlap the other calls
SSB-PriA inh = inhibitors of Klebsiella pneumoniae PriA binding to SSB C-terminal tail; AlphaScreen SSBct-PriA binding, biotinylated peptide; inhibition, % at 33 µM; 430,000 compounds, 0.6% hits; in the data active means inhibition mostly above about 37%, no sharp cut-off; inactive means mostly below about 20%;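 further: plate controls were negative control peptide for no effect and reference peptide for full effect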
Anthrax LF inh2 = anthrax lethal factor protease inhibition | multiplex microsphere protease cleavage assay, LF | inhibition, % at 10 µM | 360,000 compounds, 0.12% hits | AID 588501; further: plate controls were buffer without enzyme for full effect and enzyme alone for no effect
BoNT F protease = blocks Botulinum neurotoxin F light chain protease | Multiplex microsphere protease cleavage assay, flow cytometry | inhibition, % at 10 µM | 360,000 compounds, 0.22% hits | AID 588497; in the data active means inhibition above about 35%, passing the limit was not always enough; inconclusive means no clear call, values can overlap the other calls; further: plate controls were buffer without enzyme for full effect and enzyme alone for no effect
MazEF act = MazEF (E. coli) toxin RNase activation | P0AE70 | FAM/BHQ RNA-DNA oligo cleavage fluorescence, 5 h | activation, % at 20 µM | 350,000 compounds, 0.32% hits; in the data active means activation above about 50%
Target sequence (P0AE70 whole entry, looked up): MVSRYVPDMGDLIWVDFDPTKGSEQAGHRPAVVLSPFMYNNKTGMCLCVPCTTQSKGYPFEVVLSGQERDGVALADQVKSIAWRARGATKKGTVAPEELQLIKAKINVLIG
Numbers without * were called inactive; i = inactive; ? = inconclusive; · = no result given; ! = not active in a repeat. Rows were chosen to be rich in hits. Some 3.3% of all compounds tested hit in one or more screens of this group. Unless noted, no stated cut-off is given here; in the data, active means inhibition above about 30%; inconclusive means no clear call, values can overlap the other calls; inactive means below that.

SMILES	BoNT-A LC inh2	Bead autofluor	SSB-PriA inh	Anthrax LF inh2	BoNT F protease	MazEF act
Cc1c(Cl)cccc1Nc1c(C(=O)N2CCCCC2)cnc2ccc(F)cc12	·	·	3	·	·	·
CCN1C(=O)C(CC(=O)NCc2ccc(Cl)cc2)N(CC)C1=O (configuration not stated)	-1	20390*	2	0	-1	10
CCOC(=O)c1scc(-c2ccccc2)c1S(=O)(=O)Nc1ccccc1OCC	·	·	-7	·	·	·
COc1ccc(C)cc1NC(=O)C(=O)NCCN1CCN(c2ccccc2F)CC1	·	·	-1	·	·	·
O=C(NCC[C@H](O)c1cccs1)C(=O)Nc1ccc2c(c1)CCCN2C(=O)c1cccs1	·	·	-5	·	·	·
S=c1nc(Cc2ccc(Cl)cc2)[nH]c2ccccc12	0	3395	-11	5	4	-1
CC(C)Oc1ccc(C(=O)NCC(c2cccn2C)N2CCCC2)cc1 (configuration not stated)	·	·	8	·	·	·
Cc1cc(C(=O)N2CCCCCC2)cs1	-1	23371*	3	-4	-2	6
O=S(=O)(N=C(Nc1ccc(Cl)c(S(=O)(=O)N2CCOCC2)c1)c1ccc(F)cc1)c1ccccc1	·	·	7	·	·	·
O=C(CSc1nnc(-c2cccnc2)n1-c1ccccc1)N1CCN(c2ccccn2)CC1	·	·	-17	·	·	·
COc1ccc(-c2oncc2-c2ccccc2)c(O)c1	·	·	6	·	·	·
O=S(=O)(NCC(c1cccs1)N1CCc2ccccc21)c1ccccc1 (configuration not stated)	·	·	-4	·	·	·
CCNc1nc(NCC)nc(Nn2cnnc2)n1	0	20282*	-3	1	0	-5
Cc1ccc(C(=O)NCCCNc2ccc(C(F)(F)F)cc2[N+](=O)[O-])cc1	0	2212	-27	-1	4	4
Cc1cc(C)n(-c2nc(Nc3ccccc3)nc(-n3nc(C)cc3C)n2)n1	-2	7863	6	-8	-23	9
c1ccc2[nH]c(NCCCN3CCOCC3)nc2c1	?	24547*	-10	-5	-6	5
Cc1ccc2nc3sc(C(=O)Nc4c(C)[nH]c(=O)[nH]c4=O)c(N)c3cc2c1	10	8886	-8	3	7	12
CC1(C(=O)Nc2nnc(SCc3ccccc3)s2)Cc2ccccc2C(=O)O1 (configuration not stated)	4	22013*	-8	-7	5	0
CCOC(=O)N1CCc2nc(NC(=O)CCCS(=O)(=O)c3ccc(F)cc3)sc2C1	·	·	4	·	·	·
C=C1CC2C=C(NC(C)=O)CC(C1)C2 (configuration not stated)	0	22238*	3	-3	-1	5
COc1ccc(S(=O)(=O)N(C)CC(=O)N2CCN(C)CC2)cc1C	-2	23309*	-16	0	-4	-6
O=C(Nc1ccccc1N1CCCCC1)c1cc(S(=O)(=O)N2CCOCC2)ccc1F	0	4518	47*	-5	10	-7
CC(C)CCN=Cc1c(O)n(-c2ccccc2)c(=O)c2ccccc12	?	22931*	19	-1	1	-1
CCC(=NCc1cccnc1)c1c(O)n(C2CCCCC2)c(=O)[nH]c1=O	0	20661*	-18	-4	0	1
CCOC(=O)N1CCN(C(CC(=O)OC)C(=O)OC)CC1 (configuration not stated)	·	·	76*	·	·	·
SMILES	BoNT-A LC inh2	Bead autofluor	SSB-PriA inh	Anthrax LF inh2	BoNT F protease	MazEF act
CCc1ccccc1NC(=O)c1cc2ncc(Br)cn2n1	?	21333*	-10	-1	7	0
Oc1ccc(Oc2ccc3c(C(F)(F)F)cc(C(F)(F)F)nc3n2)cc1	-3	4103	20	-8	-24	0
CCn1c(=O)[nH]c2cc(C(=O)N3CCN(c4ccccc4)CC3)ccc2c1=O	?	22918*	-20	-6	0	0
COC(=O)c1c(C(=O)OC)c(-c2ccc(C)cc2)n2c1CCC2	-5	24446*	-3	0	-7	-5
O=C(c1ccccc1)N1CCn2c(nc3ccccc32)C1	?	19484*	-3	1	4	8
NS(=O)(=O)c1ccc(CCNC(=O)C2CCCCN2S(=O)(=O)c2ccccc2)cc1 (configuration not stated)	2	21340*	-4	-17	0	0
COc1ccc(OCCCC(=O)NCc2ccco2)cc1	-1	10879	-19	1	-8	-1
COc1ccc(-c2nnc(SCc3nnc(-c4ccccc4)o3)n2-c2ccccc2)cc1	0	8897	-11	-5	6	69*
COCc1cc(=O)[nH]c(SCC(=O)Nc2ccccc2)n1	?	22752*	-1	-4	-2	3
CC(=O)Nc1ccc(N2C(C(C)=O)=NN(c3ccccc3)C2c2cccs2)cc1 (configuration not stated)	-1	19872*	-24	1	0	-22
O=C1NC(=O)C(=Cc2cn(CCOc3ccc4c(c3)OCO4)c3ccccc23)C(=O)N1	1	4659	-11	0	-22	528*
O=C(NCCn1ncc2c(N3CCCCCC3)ncnc21)c1cccc(C(F)(F)F)c1	·	·	-5	·	·	·
CC(C)CS(=O)(=O)C1CN(C(=O)Cn2nnc3ccccc32)C1	·	·	-5	·	·	·
CCOC(=O)c1ccc(-n2c(N)c(C(=O)NCc3ccco3)sc2=S)cc1	2	23235*	30	-1	0	5
COc1ccc(C2NCCc3c2[nH]c2ccccc32)cc1CN1CCc2cc(OC)c(OC)cc2C1C (configuration not stated)	0	4935	44*	3	-29	-31
Cc1[nH]nc(-c2nn3c(-c4ccccn4)nnc3s2)c1Br	·	·	67*	·	·	·
Cc1nc(Cn2nc(-c3cccnc3)n(C3CC3)c2=O)cs1	·	·	4	·	·	·
COc1ccc(-c2nsc(C(=O)N(c3ccc(F)cc3)C(C(=O)NC3CCCC3)c3ccc(OC)cc3)c2N)cc1 (configuration not stated)	-1	23904*	-3	-3	1	-4
COc1ccccc1NC(=O)CN1CCN(C2c3ccccc3-c3ccccc32)CC1	0	2197	9	-3	4	-1
CC1CCN(CCCNC(=O)COc2cc(=O)n(C)c3ccccc23)CC1	0	?	-7	?	5	-3
CCCn1cc(C(CC(=O)O)C(=O)O)c2ccccc21 (configuration not stated)	-1	24400*	-6	0	-2	-4
COc1ccc(OC)c(-c2cc(C(=O)NCCCn3ccnc3)no2)c1	-3	24152*	17	-7	-4	5
COC(=O)c1sccc1S(=O)(=O)N(Cc1cc(C2CC2)n(C)n1)Cc1ccco1	·	·	2	·	·	·
CCOC(=O)C(O)(c1ccc(NC(=O)NC2CCCCC2)cc1)C(F)(F)F (configuration not stated)	1	23646*	-9	-1	-1	-7
Cc1nnc(C2CCCN(C(=O)C3CCCCC3)C2)s1 (configuration not stated)	·	·	-6	·	·	·
SMILES	BoNT-A LC inh2	Bead autofluor	SSB-PriA inh	Anthrax LF inh2	BoNT F protease	MazEF act
O=C(c1ccncc1)N(Cc1cc2ccccc2[nH]c1=O)C1CCCCC1	-1	20954*	-1	-1	-1	-4
COc1ccccc1OCc1nnc(SCC(=O)N2CCCC2)o1	2	3915	-15	2	13	1
COc1ccc(CNC(=O)Cc2cc(=O)[nH]c(SCc3cccc(Cl)c3)n2)cc1	·	·	-11	·	·	·
COc1ccc(Cl)c2sc(N(CCN(C)C)C(=O)Cc3ccccc3)nc12	·	·	12	·	·	·
Cc1nc2c(=O)n(CC(=O)N3CCc4ccccc43)nc(-c3ccc(Cl)cc3)c2s1	·	·	-1	·	·	·
COc1cccc(-c2cc(C(F)(F)F)nc(-n3cncn3)n2)c1	?	25001*	-16	-2	-2	-3
